Mtb FBA inh: Mtb fructose-bisphosphate aldolase inhibition; P9WQA3; purified M. tuberculosis FBA, fluorescence read-out; inhibition, % at 1 µM; 2.3% of 360,000 active; AID 588726;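 further: 0% = vehicle and 100% = reference inhibitor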
Target sequence (P9WQA3 whole entry, looked up): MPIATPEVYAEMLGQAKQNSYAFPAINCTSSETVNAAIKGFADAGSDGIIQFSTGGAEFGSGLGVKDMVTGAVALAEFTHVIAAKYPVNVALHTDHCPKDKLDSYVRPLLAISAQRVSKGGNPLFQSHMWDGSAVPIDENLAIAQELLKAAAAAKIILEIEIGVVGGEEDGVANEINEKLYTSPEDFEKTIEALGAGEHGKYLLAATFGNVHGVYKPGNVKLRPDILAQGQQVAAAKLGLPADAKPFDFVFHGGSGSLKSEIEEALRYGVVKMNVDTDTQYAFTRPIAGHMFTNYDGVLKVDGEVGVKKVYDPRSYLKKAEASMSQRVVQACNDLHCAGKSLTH
Rv3671c protease: inhibitors of M. tuberculosis serine protease Rv3671c; inhibition, % at 5.96 µM; P9WHR9; 0.048% of 320,000 active; AID 2606; in the data active means inhibition above about 38%;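 further: extracellular domain of Rv3671c used as enzyme; 0% = enzyme with DMSO and 100% = no enzyme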
Mtb UGM inh: inhibitors of M. tuberculosis UDP-galactopyranose mutase. inhibition, % at 10 µM. 0.06% of 320,000 active. P9WIQ1. purified UGM, fluorescence polarization probe displacement; in the data active means inhibition above about 10%, passing the limit was not always enough
RecA splice inh: blocks M. tuberculosis RecA intein splicing; P9WHJ3; cell-free RecA intein splicing, fluorescence; inhibition, % (no concentration beside the values); 0.75% of 290,000 active; in the data active means inhibition above about 30%;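 further: 0% = vehicle wells and 100% = reference inhibitor control wells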
GDH-TPI counter-1: GDH-TPI coupled enzyme inhibition counter-screen; GDH-TPI coupled enzyme counterscreen, NADH absorbance; AID 588335; inhibition, % at 4.8 µM; 1.2% of 360,000 active; in the data active means inhibition above about 30%;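 further: 0% = DMSO wells and 100% = wells lacking the enzyme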
Mtb bLac sens: beta-lactam sensitization of Mtb H37Rv; M. tuberculosis H37Rv growth with meropenem, percent inhibition; inhibition, % at 25 µM; 0.27% of 330,000 active; call rule not given here;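 further: growth measured after seven days incubation then overnight dye step; 0% = bacteria only wells and 100% = bacteria with antibiotic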
Mtb FBA confirm: Mtb FBA inhibition, confirmed; shares compounds with Mtb FBA inh; purified M. tuberculosis FBA, fluorescence read-out; inhibition, % at 1 µM; 78% of 5,600 active;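 further: 0% = vehicle wells and 100% = reference inhibitor wells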
GDH-TPI counter-2: counter-screen for M. tuberculosis FBA inhibitors: GDH-TPI coupled enzyme inhibition | shares compounds with Mtb FBA inh | GDH-TPI coupled enzyme counterscreen, fluorescence | inhibition, % at 1 µM | 81% of 5,600 active; in the data active means inhibition above about 10%
Active calls of the source: *. Compounds with a hit are over-represented: about 4% of the library has one in this group of screens. Unless noted, no stated cut-off is given here; in the data, active means inhibition above about 27%; inactive means the rest.

Screening CCOc1ccccc1N1CCN(Cc2cccc(OC)c2OC)CC1 returned Mtb FBA inh -3, Rv3671c protease 2, Mtb UGM inh -1, RecA splice inh -5, GDH-TPI counter-1 10 and Mtb bLac sens -3.
Screening CCCCNC(=S)N(CCCO)Cc1cc2cc3c(cc2[nH]c1=O)OCO3 returned Mtb FBA inh 4 and GDH-TPI counter-1 14.
`COCc1nc2ccccc2n1Cc1c(F)cccc1Cl` gave Mtb FBA inh 1, Rv3671c protease 9, Mtb UGM inh 1, RecA splice inh 3, GDH-TPI counter-1 -1 and Mtb bLac sens -4.
COc1ccc2cc(C(=O)C3CCCN(C(=O)C4=NN(C)C(=O)CC4)C3)ccc2c1 (configuration not stated) was read as Mtb FBA inh 63*, Rv3671c protease 9, Mtb UGM inh 0, RecA splice inh -4, GDH-TPI counter-1 11, Mtb bLac sens 5, Mtb FBA confirm 85* and GDH-TPI counter-2 52*.
COc1cccc(-n2c(Cc3cc(=O)[nH]c(=O)[nH]3)nnc2SCC(=O)N2CCC(C)CC2)c1 was read as Mtb FBA inh 2, Rv3671c protease 3, Mtb UGM inh 2, RecA splice inh 3, GDH-TPI counter-1 3 and Mtb bLac sens -3.
Screening O=C(/C=C/c1cn(-c2ccccc2)nc1-c1cccnc1)N1CCCC1 returned Mtb FBA inh 1, RecA splice inh -1 and GDH-TPI counter-1 3.
CN(C)c1ccc(CC(=O)N2CCCCC2c2cc(C(=O)Nc3ccccc3Cl)no2)cc1 (configuration not stated) was read as Mtb FBA inh 0 and GDH-TPI counter-1 1.
Cc1ccc(CNC(=O)CN(C(=O)C2(C)CC(=O)N=C3C=CC=CN32)c2cc(C)ccc2C)cc1 (configuration not stated) was read as Mtb FBA inh 91*, Rv3671c protease -8, Mtb UGM inh 0, RecA splice inh 1, GDH-TPI counter-1 22, Mtb bLac sens 0, Mtb FBA confirm active and GDH-TPI counter-2 active.
For CC(=O)c1nnn(-c2ccc([N+](=O)[O-])cc2C)c1C the results were Mtb FBA inh 2, Rv3671c protease -10, Mtb UGM inh -2, RecA splice inh -2, GDH-TPI counter-1 6 and Mtb bLac sens -7.
`O=C(CN1C(=O)C2C3CC(C(Br)C3Br)C2C1=O)N1CCOCC1` (configuration not stated) gave Mtb FBA inh 1, Rv3671c protease 2, Mtb UGM inh 2, RecA splice inh 0, GDH-TPI counter-1 5 and Mtb bLac sens 2.
`Cc1ccccc1N(C(=O)c1snc(C(N)=O)c1N)C(C(=O)NCc1ccccc1)c1ccc(O)cc1` (configuration not stated) gave Mtb FBA inh 43*, Rv3671c protease -4, Mtb UGM inh 1, RecA splice inh -3, GDH-TPI counter-1 13, Mtb bLac sens -7, Mtb FBA confirm 10 and GDH-TPI counter-2 4.
For COc1ccc2c(c1)-c1c(ssc1=S)C(C)(C)N2C(=O)CSC1=NCCS1 the results were Mtb FBA inh -5, Rv3671c protease 4, Mtb UGM inh 1, RecA splice inh 24, GDH-TPI counter-1 5 and Mtb bLac sens -3.
`NS(=O)(=O)c1ccc(CCNC(=O)CSc2cccs2)cc1` gave Mtb FBA inh 97*, Rv3671c protease -19, Mtb UGM inh 0, RecA splice inh -1, GDH-TPI counter-1 1, Mtb bLac sens 12, Mtb FBA confirm 87* and GDH-TPI counter-2 56*.
Screening COc1ccc(-c2c(C)oc3c(CN4CCOCC4)c(O)ccc3c2=O)cc1 returned Mtb FBA inh 104*, Rv3671c protease 11, Mtb UGM inh -1, RecA splice inh -1, GDH-TPI counter-1 10, Mtb bLac sens -9, Mtb FBA confirm 60* and GDH-TPI counter-2 51*.
COCCn1cc(C(=O)N2CCCC(C)C2)c2c3ccccc3n(C)c2c1=O (configuration not stated) was read as Mtb FBA inh 45*, Rv3671c protease 0, Mtb UGM inh -1, RecA splice inh 2, GDH-TPI counter-1 15, Mtb bLac sens -1, Mtb FBA confirm 0 and GDH-TPI counter-2 -5.

Compound activity: PubChem, several laboratories
